Sampled rows, rich in hits. Any-hit rate of the full collection: about 8.8%.
HT1080NT lethal: kills 2HG-producing HT-1080-NT fibrosarcoma cells; 1.6% of 360,000 active; Potency, µM (titrated, usually from 46.1 µM), for the others: at the top dose activity, negative = less viability, usual class: cytotoxic; AID 686970; HT-1080-NT fibrosarcoma viability, CellTiter-Glo ATP luminescence, 48 h;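 also: NT is the 2HG producing partner of a matched IDH1 knockdown line; potency is read from the fitted curve at half-maximal effect; 0% = DMSO-treated cells and -100% = media-only wells without cells; nearly all actives have a fitted effect of over 55% in size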
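750 cells/well, RPMI + 5% FBS; 2 h settle, compound pin-transfer, 48 h at 37 degrees C. CellTiter-Glo 10 min RT, luminescence. Normalized to DMSO and media-only wells.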
IL-1B inflam inh: blocks inflammasome-driven IL-1 beta release; THP-1 LPS/ATP IL-1B secretion, AlphaLISA, 16 h; stronger effect = lower value; activity change, % at 57.5 µM; 4.7% of 360,000 active; in the data active = activity change below about -50%; inconclusive = mostly about -30% to -49%
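THP-1 cells pretreated 1 hr with compounds (up to 57.5 uM final), then stimulated with LPS (250 ng/mL final) plus ATP (1.25 mM final); secreted IL-1B measured by AlphaLISA after 16 hr, decreased signal indicating inhibition.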
KB-V1 cytotox: KB-V1 MDR subline cytotoxicity; KB-V1 MDR cells viability, CellTiter-Glo, 72 h; Potency, µM (doses to about 46.1 µM), hits mostly cytotoxic; 3.4% of 400,000 active; AID 1347076; also: potency is read from the fitted curve at half-maximal effect; nearly all actives have a fitted effect of over 60% in size
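Potencies derive from concentration-effect curves fitted to normalized luminescence (CellTiter-Glo) of KB-V1 cells treated for 72 h at 37 degrees C in phenol-red-free DMEM containing 10% FBS.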
HT1080 IDH1KD tx: HT-1080 IDH1 knockdown cell toxicity (counter line). HT-1080 IDH1 knockdown viability, ATP luminescence, 48 h. Potency, µM (titrated, usually from 46.1 µM), inactives show top-dose activity, negative = toxicity, actives largely listed as cytotoxic. 2% of 360,000 active;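 also: potency is read from the fitted curve at half-maximal effect; 0% = DMSO wells and -100% = cell-free medium wells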
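In this qHTS, HT-1080 cells depleted of IDH1 are exposed for 48 h at 37 °C to compound titrations. Toxicity is scored from CellTiter-Glo luminescence, with DMSO as full viability and medium alone as none.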
KB-3-1 tox: kills parental KB-3-1 adenocarcinoma cells; KB-3-1 viability, CellTiter-Glo ATP luminescence, 72 h; Potency, µM (series often up to 46.1 µM), usual class: cytotoxic; 1.4% of 400,000 active; also: potency is read from the fitted curve at half-maximal effect; nearly all actives have a fitted effect of over 60% in size
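Here the drug-naive KB-3-1 line serves as comparator for MDR sub-line selectivity; cells received compound titrations, 72 h at 37 °C, then CellTiter-Glo readout.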
Numbers without * were called inactive; i = inactive; ? = inconclusive; · = no result given; ! = not active in a repeat. Unless noted, calls follow the shape of the dose curve; as a rule, active = well fitted curve in the direction sought with a large enough effect; inconclusive = small, poorly fitted or top-dose-only effect, or another doubt; inactive = no such curve, though single readings can be large; an effect the other way counts as inactive or inconclusive. Unless noted, % is scaled to controls: 0 for no effect and ±100 for the full control effect.

SMILES | HT1080NT lethal | IL-1B inflam inh | KB-V1 cytotox | HT1080 IDH1KD tx | KB-3-1 tox
CC(C)S(=O)(=O)N1CCCC(c2cc(C(=O)NCc3ccccc3)no2)C1 (stereo not drawn) | 18% | -14 | i | 9% | i
COc1ccc(OC)c(N(CC(=O)NCCSCc2ccc(C)cc2)S(C)(=O)=O)c1 | -7% | -62* | ? | -3% | i
Cn1c(=O)c2c(nc(CN3CCc4ccccc4C3)n2Cc2ccc(F)cc2)n(C)c1=O | -1% | 0 | 9.2µM* | -3% | i
O=C(NC1CCCCC1)N1CCCCCC1 | 5% | 6 | i | -7% | i
CCOC(=O)N1CCC(NC(=O)c2cc3sccc3n2CC)CC1 | -2% | 19 | 23µM* | -19% | i
COc1ccc(-c2ccc(C(=O)NCCc3ccccc3)c3occc23)c(C)c1 | ? | -15 | ? | ? | i
O=C(CSc1nnc(COc2cccc3cccnc23)o1)N1CCc2ccccc21 | 2.2µM* | 20 | i | 1.3µM* | i
N#Cc1c(-n2cccc2/C=N/O)sc2c1CCCC2 | 8% | -24 | 23µM* | 6% | i
COc1ccc(/C=N/NC(=O)c2cc(OC)c(OC)c(OC)c2)cc1CN1CCc2cc(OC)c(OC)cc2C1C (stereo not drawn) | ? | 26 | ? | 13µM* | ?
COc1cc(NC(=O)c2ccc(C(C)(C)C)cc2)c(OC)cc1NC(=O)CN1CCCCC1 | 0% | -23 | ? | -2% | ?
COc1ccc(-c2ccc3c(c2)O[C@@H](CN(C)C(=O)c2ccccc2F)[C@@H](C)CN([C@@H](C)CO)S3(=O)=O)cc1 | 4% | -8 | i | -3% | i
Cc1ccc(Nc2nc(-c3ccc(O)c(O)c3)cs2)nc1 | ? | -77* | i | 23µM* | ?
C[C@]12C=CC(=O)C=C1CC[C@@H]1[C@@H]2[C@@H](O)C[C@@]2(C)[C@H]1CC[C@]2(O)C(=O)COC(=O)CCC(=O)O | ? | ? | i | ? | i
CCC(C(=O)NCc1ccco1)N(C(=O)CNS(=O)(=O)c1ccccc1)c1ccc(OC)cc1 (stereo not drawn) | -6% | 9 | 23µM* | -3% | i
CN(C)C=Nc1ncc2c([nH]c3ccccc32)c1C#N | -12% | -27 | 7.3µM* | -22% | ?
O=S(=O)(c1ccc(Oc2ccc(Br)cc2F)nc1)N1CCCCC1 | 0% | -9 | 23µM* | -7% | ?
S=C(NCCc1ccccn1)Nc1cccc(Cl)c1 | 17% | 0 | 21µM* | 21% | i
CCCC(=O)Nc1cc(-c2nn(C)c(=O)c3ccccc23)ccc1OC | -2% | 15 | ? | -7% | ?
CC[N+](C)(CC)CCC(c1ccccc1)C1CCCCC1 (stereo not drawn) | -8% | -25 | ? | -4% | ?
CC1CC(C)CN(CCOc2ccc(Cl)cc2Cl)C1 (stereo not drawn) | 1% | -68* | ? | -4% | i
CN(C)CCCNc1nc(-c2ccc(Cl)cc2)nc2ccccc12 | ? | -62* | i | ? | i
Cc1cccc(NC(=O)c2ccc(C(=O)Nc3cccc(C)c3)nc2)c1 | ? | 43 | ? | 21µM* | i
COc1ccc2ccn(S(=O)(=O)c3ccccc3)c2c1 | -19% | -13 | i | -18% | i
Cc1ccc(Cn2c(C(CO)Nc3nc(-c4ccc(F)cc4)cs3)nc3ccccc32)cc1 (stereo not drawn) | ? | -69* | i | ? | 16µM*
COc1cc(OC)c(C=CC(=O)c2ccccc2O)c(OC)c1 | -11% | -59* | i | ? | ?
SMILES | HT1080NT lethal | IL-1B inflam inh | KB-V1 cytotox | HT1080 IDH1KD tx | KB-3-1 tox
COc1ccc(N2CCN(C3CCCN(S(=O)(=O)c4ccccc4)C3)CC2)cc1 (stereo not drawn) | 0% | 0 | · | -1% | ·
c1c2c(cc3sc(N4CCCCC4)nc13)OCO2 | ? | -12 | ? | -29% | 9.2µM*
O=C(CNC(=S)NC(=O)c1ccco1)c1ccccc1 | 14% | -7 | i | 13% | i
CCOc1ccc(CN(C)C(=O)CNC(=O)c2ccccc2)cc1 | 15% | 11 | i | 1% | i
O=C(Nc1cccc2ncccc12)c1cc([N+](=O)[O-])ccc1Cl | ? | -88* | ? | -18% | 18µM*
CCC1(c2ccc(F)cc2)NC(=O)N(CC(=O)N2c3ccccc3CC2C)C1=O (stereo not drawn) | -16% | 4 | i | -2% | i
CCOc1cc(/C=N/Nc2nn3cnnc3c3ccccc23)ccc1O | ? | 24 | i | ? | ?
C=CC[C@@H](Cc1ccc(F)cc1)C(=O)OC[C@@H]1CCCN1C(=O)[C@@H](CC=C)CC(=O)NCCO | 0% | 8 | i | 7% | i
COc1ccc(C(=O)N/C(=C\c2cn(S(=O)(=O)N(C)C)c3ccccc23)C(=O)N2CCCC2)cc1 | -14% | 8 | i | -13% | i
O=C(NC1CCCCCC1)c1c(F)c(F)c(F)c(F)c1F | 5% | -91* | i | 7% | i
COc1ccccc1OC(C)C(=O)Nc1nc(-c2ccc(S(=O)(=O)N3CCOCC3)cc2)cs1 (stereo not drawn) | 2% | 0 | 4.6µM* | -2% | i
O=C(N/N=C/c1ccc2c(c1)OCO2)c1ccc(NC(=O)c2ccccc2Cl)cc1 | ? | -3 | i | ? | i
Cn1cc(C(=O)N/N=C/c2ccc([N+](=O)[O-])cc2)c2ccccc21 | 10% | · | i | 15% | i
CC(=O)Nc1cccc(C(=O)N2CCN(S(=O)(=O)c3ccc(C4CCCCC4)cc3)CC2)c1 | -28% | 11 | i | -16% | i
CCOC(=O)c1c(NC(C)=O)sc(/C(C)=N/Nc2ccc(C(=O)O)cc2)c1C | ? | 31 | i | -14% | i
COc1ccc(C2CC(c3ccccc3)Nc3nc(NC(=O)c4cccs4)nn32)cc1 (stereo not drawn) | -13% | -18 | i | -13% | i
COc1ccccc1N1CCN(CC(O)COc2cccc3ccccc23)CC1 (stereo not drawn) | ? | ? | ? | 15µM*! | i
CCn1c(=O)c(C(=O)CN(C)Cc2cccc(OC)c2OC)c(N)n(Cc2ccccc2)c1=O | ? | 24 | i | 8% | i
C[C@@H]1CN([C@@H](C)CO)C(=O)CCCn2nncc2CO[C@H]1CN(C)Cc1ccc2cccnc2c1 | 0% | -17 | i | 1% | i
COc1cccc(-c2cc3c(c4c2ccn4C)C2CCC3C2)c1 (stereo not drawn) | -4% | 21 | i | -10% | i
COc1ccc(NC(=S)N2CCC(Cc3ccccc3)CC2)cc1 | -4% | -58* | i | 0% | i
COc1ccc2c(-c3ccccc3)cc(SCC(=O)NC3CCS(=O)(=O)C3)nc2c1 (stereo not drawn) | ? | -82* | i | ? | i
Cc1ccc(NC(=O)CC2Nc3ccccc3NC2=O)cc1Cl (stereo not drawn) | 21µM* | -2 | i | 21µM* | ?
COc1ccc(OC)c(NC(=O)CS(=O)(=O)c2ccccc2)c1 | -5% | 7 | 18µM* | 2% | i
N=c1c(C(=O)NCc2ccco2)cc2c(=O)n3ccccc3nc2n1CCc1ccccc1 | 1% | -1 | 21µM* | -4% | 18µM*

Source: PubChem BioAssay (National Center for Advancing Translational Sciences (NCATS))
